Screening data from PubChem BioAssay.
Shown are actives, neighbours in structure and some others; about 4.3% of the full set was active somewhere.
MITF TRPM1 HTS: MITF TRPM1 promoter activation in melanoma cells; SK-MEL-5 TRPM1-promoter luciferase, 24 h; % of positive control, neutral wells = 0; activation, % at 12.5 µM; hit rate 0.75% among 300,000; AID 588334;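 active means mean activation of at least 80% with every replicate also reaching 80%; inconclusive means mean reaches 80% but some replicate falls short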;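 further: 0% = neutral control wells and 100% = parthenolide positive control wells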
FGF22 binding: FGF22 (human) thermal shift binding; recombinant FGF22 thermal shift, SYPRO orange fluorescence; percent of sucrose octasulfate shift, DMSO zero; activity (Tm shift, normalised), % at 9.99 µM; hit rate 1.5% among 340,000;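 active means mean Tm shift, scaled 0 neutral to 100 positive control, at about 1.3% or above, every replicate too, limit read from the data; inconclusive means no clear call, values can overlap the other calls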
Target sequence (Q9HCT0 whole entry, looked up): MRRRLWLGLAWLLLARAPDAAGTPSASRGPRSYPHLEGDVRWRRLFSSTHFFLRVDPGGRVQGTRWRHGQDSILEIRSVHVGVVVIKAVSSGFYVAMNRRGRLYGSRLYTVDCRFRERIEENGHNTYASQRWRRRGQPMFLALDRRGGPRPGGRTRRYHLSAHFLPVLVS
esBAF inh: SWI/SNF esBAF complex inhibition. reporter increase, % at 12.5 µM. mouse ES cells, Bmi1-luciferase knock-in reporter, 24 h; 100% = twice the neutral-well signal. AID 602393. hit rate 2% among 350,000; in the data active means activation above about 40%; inconclusive means no clear call, values can overlap the other calls;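 further: 0% = median of the plate's neutral control wells and 100% = double that signal; a rise in the Bmi1 reporter signal indicates esBAF inhibition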
SMARCA2 act: SMARCA2 function activation, primary screen | MG213 cells, MMTV-luciferase reporter, dexamethasone, overnight | activation, % at 9.1 µM | hit rate 1% among 370,000; in the data active means activation above about 7.8%;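 further: 0% = vehicle wells and 100% = reference activator wells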
MLL AF4-AF9 inh: blocks AF4 peptide binding to human AF9; P42568; AlphaScreen, biotin-AF4 peptide binding to FLAG-AF9; inhibition, % at 10 µM; hit rate 0.47% among 350,000; AID 651704;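 active means every replicate reaching a set inhibition limit, whatever the replicate mean, cut at about 25% in these data; inconclusive means mean inhibition reaches that limit but some replicates miss it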;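 further: 0% = plate neutral control median and 100% = total signal loss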
Wnt act: Wnt/beta-catenin pathway activation; Wnt/beta-catenin reporter cell assay, activator, plate reader; activation, % at 9.35 µM; hit rate 1.2% among 300,000; in the data active means activation above about 30%, passing the limit was not always enough; inconclusive means no clear call, values can overlap the other calls;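 further: 0% = neutral control wells and 100% = positive control wells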
SMARCA2 act conf: SMARCA2 activation, confirmation screen | shares compounds with SMARCA2 act | MG213 cells, MMTV-luciferase with dexamethasone, luminescence, overnight; MG213 cells expressing E1A, Rb sequestered; DMSO wells 0%, reference activator 100% | activation, % at 9.1 µM | hit rate 30% among 3,500;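 active means activation above its plate's cutoff, the mean activation of tested wells plus 3 SD, cut at about 7.9% in these data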
GAL4-VP16 Luc: activates GAL4-VP16 luciferase, flagging SMARCA2 activator hits | activation, % at 9.1 µM | shares compounds with SMARCA2 act | hit rate 41% among 3,500 | HEK293 GAL4-VP16 pG5luc reporter, luciferase luminescence; scaled: DMSO wells 0%, SAHA wells 100%;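 active means activation above the solvent-only control well mean plus 3 SD, averaged across control plates, cut at about 5.2% in these data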
Starred values were filed as active, the others as inactive; u = inconclusive; x = not tested or not shown.

SMILES	MITF TRPM1 HTS	FGF22 binding	esBAF inh	SMARCA2 act	MLL AF4-AF9 inh	Wnt act	SMARCA2 act conf	GAL4-VP16 Luc
COc1ccccc1N1CCN(/N=C/c2ccc([N+](=O)[O-])cc2)CC1	x	0	u	1	1	13	x	x
Nc1nc2c(C(=O)N3CCOCC3)nnn2c2ccccc12	x	0	3	11*	-2	29	6	9.1*
O=C(COC(=O)c1cccnc1Cl)c1ccc(Cl)s1	-5	1	-2	0	0	9	x	x
Fc1ccc(NC(=S)Nc2ccc(F)c(Cl)c2)cc1Cl	-3	x	-3	x	x	0	x	x
CCC(=O)N1N=C(c2c(-c3ccccc3)c3cc(Cl)ccc3[nH]c2=O)CC1c1ccco1 (stereo not drawn)	-13	x	x	10*	x	x	-3	0
Cc1cc(C(=O)Nc2cnc3ccccc3c2)ccc1[N+](=O)[O-]	3	0	x	9.3*	-6	22	5	8.5*
COc1ccc(C2=NN(C(=O)CSc3nnc(C)c(=O)n3N)C(c3ccco3)C2)cc1 (stereo not drawn)	24	0	x	13*	7	3	2	1
COc1cccc(C=Nc2ccc(N3CCOCC3)cc2)c1O	x	0	-9	-2	11	0	x	x
CC(=O)c1ccc(/C=C/c2nc3ccccc3n2C)o1	x	0	x	8.8*	-2	35*	23*	12*
CSc1nc(SCC(=O)NC(c2ccccc2)c2ccccc2)c2c3c(sc2n1)CN(C)CC3	-26	x	-3	12*	x	x	-4	0
c1ccc(-c2ccc3c(n2)CCCN3Cc2ccccn2)cc1	x	0	x	8.9*	11	35*	3	8.7*
CC(C)c1cccc(-c2csc(C(O)c3ccco3)n2)c1 (stereo not drawn)	x	0	54*	9.2*	-4	16	6	4
CCN1CCc2nc(NC(=O)c3ccc4c(c3)OCCO4)sc2C1	x	x	41*	8.7*	x	22	7	11*
C[C@@H]1CN([C@H](C)CO)C(=O)c2cccc(NS(=O)(=O)c3cn(C)cn3)c2O[C@@H]1CN(C)S(=O)(=O)c1ccc(Cl)cc1	x	0	4	x	0	x	x	x
CN(CCc1ccccn1)S(=O)(=O)c1ccccc1F	x	x	-5	-6	x	-5	x	x
COCC(=O)Nc1ccc2c(c1)OC[C@@H](C)N(C(=O)c1ccccc1F)C[C@@H](C)[C@@H](OC)CN(C)C2=O	x	0	2	x	-1	x	x	x
Cc1ccc(O)c(CNc2nccs2)c1	10	0	-3	3	-1	2	x	x
Cc1c(/C=N\NC(=O)c2ccc(F)cc2)cnn1C	-6	x	x	1	x	x	x	x
CO[C@@H]1CN(C)C(=O)c2cc(NC(=O)c3ccno3)ccc2OC[C@H](C)N(S(C)(=O)=O)C[C@H]1C	x	0	x	x	-7	x	x	x
CC(c1ccccc1)N1CCn2c(nc3cc(NC(=O)c4cccs4)ccc32)C1 (stereo not drawn)	46	x	15	9.9*	x	x	7	3
COc1ccccc1CNC(=O)C[C@@H]1C[C@H]2c3cc(NS(C)(=O)=O)ccc3O[C@H]2[C@H](CO)O1	x	0	-3	x	-2	x	x	x
O=C(c1cccnc1)N1C[C@@H]2[C@H](c3ccccc31)[C@H](CO)N2C(=O)C1CC1	x	0	-2	x	-2	x	x	x
C=CCn1c(-c2c(C)nc3cc(C)ccn23)n[nH]c1=S	1	0	x	9.1*	1	-2	-3	0
Cc1csc2nc(CSc3nc4ccccc4o3)cn12	u	x	44*	8.9*	x	34*	6	4
Cc1c(C)n(CCc2ccccc2)c2ncnc(NCCO)c12	138*	0	76*	10*	0	14	8.4*	10*
SMILES	MITF TRPM1 HTS	FGF22 binding	esBAF inh	SMARCA2 act	MLL AF4-AF9 inh	Wnt act	SMARCA2 act conf	GAL4-VP16 Luc
Cn1ncc([N+](=O)[O-])c1C(=O)Nc1ccc(-c2nc3ccccc3[nH]2)cc1	49	x	56*	9.6*	x	x	12*	2
CCOC(=O)c1c(C)[nH]c(O)c1C=Nc1ccccc1	x	x	1	6	x	2	x	x
O=C(CSc1nnc(-c2ccccn2)o1)Nc1ccccc1Cl	17	0	8	8.0*	-1	14	13*	12*
Cc1cc(N2CCCC2)nc2ccc(NC(=S)NCCCN3CCC(C)CC3)cc12	-28	0	x	12*	14	-1	19*	1
CC(=O)Nc1ccc(C)c([N+](=O)[O-])c1	0	0	-10	1	-1	1	x	x
O=C(C[C@H]1CC[C@@H]2[C@H](COC[C@H](O)CN2CC2CCOCC2)O1)N1CCOCC1	x	-1	-1	x	-7	x	x	x
NC(=S)N/N=C/c1cn(-c2ccccc2)nc1-c1cccnc1	46	0	x	8.2*	-15	11	0	4
CS(=O)(=O)Nc1ccc(C(=O)Nc2ccc3ccccc3c2)cc1	x	0	16	8.4*	-4	2	16*	7.2*
O=c1[nH]cnc2cc(-c3ccc(Br)cc3)sc12	57	0	17	10*	2	21	5	3
O=C(Nc1ccccc1)N1CCCCN2[C@H](CO)[C@@H](c3ccc(C#Cc4cccnc4)cc3)[C@@H]2C1	x	0	x	x	-9	x	x	x
C[C@@H]1CN([C@H](C)CO)C(=O)c2cc(NC(=O)CCN3CCOCC3)ccc2O[C@H]1CN(C)Cc1ccccc1	x	-1	1	x	0	x	x	x
O=C(Nc1ccc(F)c(Cl)c1)c1cc(C2CCCCN2C(=O)C2CC2)on1 (stereo not drawn)	x	0	5	-3	-8	-4	x	x
CCn1cc(CNC(=O)NC2CCCCC2)c(C)n1	32	0	x	12*	3	5	3	4
CSc1nc2c([nH]1)c(=S)n(C)c(=O)n2C	-2	43*	-9	8.4*	7	-2	9.0*	1
O=C(C[C@@H]1C[C@H]2c3cc(NC(=O)Cc4ccncc4)ccc3O[C@H]2[C@@H](CO)O1)NCc1ccc(-c2ccccc2)cc1	x	0	10	x	-1	x	x	x
COc1ccccc1OCC(=O)N/N=C1\CCCCc2ccccc21	8	0	7	-4	-4	4	x	x
COc1ccc(CC(=O)N2CCN(c3ccccn3)CC2)cc1OC	2	x	4	-4	x	x	x	x
CCOC(=O)N(C)C[C@@H]1OCc2ccccc2-c2ccccc2C(=O)N([C@H](C)CO)C[C@H]1C	x	0	-5	x	0	x	x	x
